Screening results from PubChem BioAssay.
Rows were chosen to be rich in hits. Some 18% of all compounds tested hit in one or more screens of this group.
TDP1 inh: blocks human tyrosyl-DNA phosphodiesterase 1; AID 485290; Potency, µM (highest dose often 130 µM), usual class: inhibitors; recombinant TDP1, AlphaScreen DNA substrate cleavage; hit rate 0.28% among 350,000; Q9NUW8; note: nearly all actives have a fitted effect of over 40% in size
Target sequence (Q9NUW8 whole entry, looked up): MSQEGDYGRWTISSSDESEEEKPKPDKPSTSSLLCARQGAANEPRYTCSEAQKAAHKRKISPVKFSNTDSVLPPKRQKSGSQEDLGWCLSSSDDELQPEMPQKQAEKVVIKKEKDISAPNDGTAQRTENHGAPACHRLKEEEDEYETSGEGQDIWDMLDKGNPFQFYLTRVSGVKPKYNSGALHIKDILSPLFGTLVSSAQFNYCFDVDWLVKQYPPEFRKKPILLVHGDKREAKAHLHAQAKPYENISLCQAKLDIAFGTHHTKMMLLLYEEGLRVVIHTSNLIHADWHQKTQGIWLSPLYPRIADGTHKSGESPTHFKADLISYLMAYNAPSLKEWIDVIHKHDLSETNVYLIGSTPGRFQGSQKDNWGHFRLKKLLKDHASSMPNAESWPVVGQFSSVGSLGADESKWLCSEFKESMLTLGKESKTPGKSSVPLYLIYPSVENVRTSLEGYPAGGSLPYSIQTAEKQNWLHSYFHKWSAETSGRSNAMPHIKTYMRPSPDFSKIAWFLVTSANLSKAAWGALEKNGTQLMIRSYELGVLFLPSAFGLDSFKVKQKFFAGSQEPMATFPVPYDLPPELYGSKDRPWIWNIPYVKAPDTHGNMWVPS
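Tdp1 1 nM final; 15 min RT w/ cpd; substrate 15 nM, 5 min; beads 10 ug/ml, 10 min; AlphaScreen read. Neg ctrl: no enzyme.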
CtBP-E1A blk: CtBP/E1A binding inhibition | AlphaScreen GST-E1A/His-CtBP binding, 1536-well; hits give low values | activity change, % (no concentration beside the values) | hit rate 0.49% among 340,000 | AID 651724; in the data active = activity change below about -65%; inconclusive = mostly about -30% to -63%
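GST-E1A and His-tagged CtBP (125 nM each as 5X stock) were preincubated with pin-transferred compound for 2 h at 37 °C in the dark, then glutathione donor and nickel acceptor beads were added for 1 h before AlphaScreen reading.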
IL-1B inflam inh: blocks inflammasome-driven IL-1 beta release | THP-1 LPS/ATP IL-1B secretion, AlphaLISA, 16 h; hits give low values | activity change, % at 57.5 µM | hit rate 4.7% among 360,000; in the data active = activity change below about -50%; inconclusive = mostly about -30% to -49%
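THP-1 cells pretreated 1 hr with compounds (up to 57.5 uM final), then stimulated with LPS (250 ng/mL final) plus ATP (1.25 mM final); secreted IL-1B measured by AlphaLISA after 16 hr, decreased signal indicating inhibition.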
TDP1 cell noCPT: qHTS for Inhibitors of human tyrosyl-DNA phosphodiesterase 1 (TDP1): qHTS in cells in absence of CPT; Potency, µM (highest dose often 46.2 µM), most hits filed as inhibitors; hit rate 15% among 420,000; AID 686978, 2013; DT40 Tdp1-/- hTDP1 cells, no CPT, ATP luminescence, 48 h; note: nearly all actives have a fitted effect of over 55% in size
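No-CPT arm: Tdp1-/-;hTDP1 DT40 cells (400/well) plus compounds, incubated ≥48 hr at 37 °C. Readout CellTiter-Glo luminescence.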
TDP1 cell CPT: DT40-hTDP1 cell growth loss with CPT; chicken DT40 Tdp1-/-;hTDP1 cells + 20 nM CPT, ATP luminescence, 48 h; Potency, µM (doses to about 46.2 µM), usual class: inhibitors; hit rate 12% among 420,000; AID 686979; note: nearly all actives have a fitted effect of over 55% in size
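Chicken DT40 Tdp1-/- cells complemented with human TDP1, 400 cells/well, exposed to compounds plus 20 nM camptothecin for at least 48 h at 37 C; viability read as ATP content by CellTiter-Glo luminescence.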
Six1-Eya2 inh: inhibitors of human Six1/Eya2 interaction; AlphaScreen GST-Six1/His-Eya2 binding, biochemical; hits give low values; activity change, % (no concentration beside the values); Q15475+O00167; hit rate 0.56% among 360,000; in the data active = activity change below about -65%; inconclusive = mostly about -30% to -63%
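AlphaScreen luminescence read after one hour at 37 °C in darkness. Pin-transferred compounds met GST-Six1 and His-Eya2 protein (5X stock 250 nM/500 nM) plus glutathione donor and Ni-chelate acceptor beads (5X, 50 ug/mL).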
A number is an active result; 0 = inactive; ? = inconclusive; - = not tested or not shown. Unless noted, calls come from the whole dose curve; as a rule, active = well fitted curve in the direction sought with a large enough effect; inconclusive = small, poorly fitted or top-dose-only effect, or another doubt; inactive = no such curve, though single readings can be large; an effect the other way counts as inactive or inconclusive.

SMILES | TDP1 inh | CtBP-E1A blk | IL-1B inflam inh | TDP1 cell noCPT | TDP1 cell CPT | Six1-Eya2 inh
C/C=C(\CS(=O)(=O)c1ccccc1)S(=O)(=O)c1ccccc1 | 0 | 0 | ? | 29.1µM | ? | 0
Cc1ccc(S(=O)(=O)N2CCCCC2)cc1NC(=O)CSc1nncn1-c1ccccc1 | 0 | 0 | 0 | 0 | 0 | 0
Cc1cccc(C)c1NC(=O)C1(C)CN(S(C)(=O)=O)CC(=O)N1CCOc1ccccc1 (stereo not given) | - | 0 | 0 | 0 | 0 | 0
CC(=O)C1=CCC(c2ccc(C)cc2)N(S(=O)(=O)c2ccc(C)cc2)C1 (stereo not given) | - | 0 | 0 | ? | ? | 0
Cc1ccc(-c2nc(S(=O)(=O)c3ccccc3)c(SCC(=O)NCC3CCCO3)o2)cc1 (stereo not given) | 0 | 0 | 0 | 23.1µM | ? | 0
CC1(C)Cc2ccccc2/C(=C/C(=O)N2CCCCCC2)N1 | 0 | 0 | 0 | 25.9µM | 16.4µM | 0
CN(Cc1ccccc1)C(=O)c1ccc2nc([C@H]3C[C@H](O)[C@@H](CO)O3)[nH]c2c1 | - | 0 | 0 | 0 | 0 | 0
Cc1ccc(NC(=O)Cn2c(O)c(N=NC(N)=O)c3ccccc32)cc1 | 0 | 0 | 0 | ? | ? | 0
Cc1cccc(C)c1NC(=O)C(=O)NCCc1c[nH]c2ccccc12 | 0 | 0 | 0 | ? | 0 | 0
Cc1ccc(NC(=O)CCC(=O)N/N=C/c2cc([N+](=O)[O-])ccc2O)cc1 | 0 | -65 | 0 | ? | ? | -87
CCCCC(=O)Nc1nc(C)c(-c2csc(Nc3ccccc3OC)n2)s1 | 0 | 0 | 0 | ? | 23µM | 0
OCCC1CN(CC#Cc2ccccc2)CCN1C1CCCC1 (stereo not given) | 0 | 0 | 0 | 0 | 0 | 0
Clc1ccc(OCCNCCc2ccccc2)cc1 | - | - | -53.0 | ? | ? | 0
CC(=O)N(Cc1ccccc1)Cc1nc2sc(C)c(C)c2c(=O)[nH]1 | 0 | 0 | 0 | 13µM | 0 | 0
CCc1c(C)sc2c1CCN(C(=O)Nc1cc(C)cc(C)c1)C2c1ccccc1 (stereo not given) | 0 | - | - | 8.2µM | 3.7µM | -
COc1cc(Cl)c(C)cc1NC(=O)c1ccccc1-n1cnnn1 | 0 | 0 | 0 | ? | ? | 0
CC1(C)CC(=O)C=C(Nc2ccccn2)C1 | 0 | 0 | 0 | 0 | 0 | 0
CCCc1cc(=O)[nH]c2nnc(SCC(=O)NC3CCCC3)n12 | - | 0 | 0 | 0 | 0 | 0
CCOC(=O)c1c(C)cc(=O)oc1C | 0 | 0 | 0 | 0 | 0 | 0
CCC1c2ccc(C)n2CCN1C(=O)Nc1ccccc1C(=O)OC (stereo not given) | 0 | 0 | 0 | ? | ? | 0
Cc1cc(C(=O)N2CCCC(N3CCN(c4ccccc4C)CC3)C2)nc(C)n1 (stereo not given) | 0 | 0 | 0 | 0 | 0 | 0
COc1ccc(CCN2CCCn3c2nc2c3c(=O)n(CC(C)C)c(=O)n2C)cc1OC | - | - | 0 | 13µM | 21µM | 0
CC1C/C(=N\Nc2ccc(S(N)(=O)=O)cc2[N+](=O)[O-])CC(C)(C)C1 (stereo not given) | 0 | 0 | -79.2 | ? | ? | 0
CCOC(=O)Cn1c(=O)oc2cc(S(=O)(=O)NCCC(C)C)ccc21 | 0 | 0 | 0 | 0 | ? | 0
CCOc1ccc(NC(=O)c2cc(Cl)nc3ccccc23)cc1 | 0 | 0 | 0 | 15µM | ? | 0
SMILES | TDP1 inh | CtBP-E1A blk | IL-1B inflam inh | TDP1 cell noCPT | TDP1 cell CPT | Six1-Eya2 inh
CCCCCCCCCCCCCCCC[n+]1cccc(C(=O)N(CC)CC)c1 | 0 | 0 | -63 | 2.6µM | 2.9µM | 0
CCOc1ccc(S(=O)(=O)N(CC(N)=O)c2ccc(C)cc2)cc1 | 0 | 0 | 0 | 0 | 0 | 0
COc1ccc(CC(=O)NC(c2ccccc2)c2ccc(C)cc2)c(OC)c1 (stereo not given) | - | 0 | 0 | 18.4µM | ? | 0
Cc1ccc(-c2nc(-c3cc4c([nH]c3=O)CC(C)(C)CC4=O)sc2C)cc1 | 0 | - | - | ? | ? | -
O=c1cnc2ccccc2n1Cc1ccc(Br)cc1 | 0 | 0 | 0 | ? | 0 | 0
CSc1nc(N)nc2c1ncn2CC(=O)NCc1ccccc1 | 0 | 0 | 0 | ? | ? | 0
O=C(Nc1cccnc1)c1ccco1 | 0 | 0 | 0 | 23.1µM | ? | 0
Cc1cccc(NS(=O)(=O)c2csc(C(N)=O)c2)c1 | - | 0 | 0 | 0 | 0 | 0
CCC(C)(C)c1ccc(OCCCC[n+]2ccc(C)cc2)c(C(C)(C)CC)c1 | 0 | 0 | -95 | 1.2µM | 2.3µM | 0
Cc1cc(=O)oc2cc(OCC3CC(c4ccc(Br)cc4)=NO3)ccc12 (stereo not given) | 0 | 0 | 0 | 16.4µM | ? | 0
COc1nn(-c2nc(-c3ccccc3)cc(C(F)(F)F)n2)cc1[N+](=O)[O-] | 0 | 0 | 0 | 0 | 0 | 0
CCOc1ccc2oc(C(=O)Nc3ccc(C)cn3)c(C)c2c1 | - | 0 | 0 | 18µM | ? | 0
COc1ccc(O)c(C2Nc3ccccc3-n3c(-c4ccccc4)c4c(=O)n(C)c(=O)n(C)c4c32)c1 (stereo not given) | 0 | - | - | 18.4µM | 9.2µM | -
CN(C)CC(C(=O)c1ccccc1)c1ccccc1 (stereo not given) | 0 | 0 | -101 | 1.5µM | 1.2µM | 0
S=C(NCCc1ccccn1)Nc1cc(Cl)cc(Cl)c1 | 0 | 0 | -77 | 0 | 0 | 0
C=CCOc1ccc(/C=C/C(=O)OCC(=O)N(C)C2CCS(=O)(=O)C2)cc1 (stereo not given) | 0 | 0 | 0 | 0 | 0 | 0
CC(C)(C)c1ccc(C(=O)CS(=O)(=O)c2ccccc2)cc1 | 0 | 0 | 0 | 16.4µM | ? | 0
COCCCNc1nc(NCc2cccc(Cl)c2)c2cnn(C)c2n1 | 0 | - | - | 18.4µM | ? | -
Cc1ccccc1OC(C)C(=O)NCc1cccnc1 (stereo not given) | 0 | 0 | 0 | 0 | 0 | 0
CCc1ccccc1-n1c(C)nc2cc(C(=O)NCCc3ccc(Cl)cc3)ccc21 | 0 | - | - | ? | ? | -
O=C(NCCc1ccc(F)cc1)c1coc(=O)c(Br)c1 | - | - | -90.7 | 0.92µM | 0.13µM | 0
CC(=O)c1c(C)[nH]c(C(=O)OCC(=O)Nc2ccc(Cl)c(S(=O)(=O)N(C)C)c2)c1C | 0 | - | 0 | 9.2µM | 7.3µM | 0
COc1cc(Cl)c(C)cc1NC(=O)c1cnc(N2CCOCC2)c2ccccc12 | 0 | - | - | 9.2µM | 10µM | -
COc1ccc(-c2cc(=O)n(-c3ccc([N+](=O)[O-])cc3)[nH]2)cc1 | 0 | 0 | 0 | 16.4µM | ? | ?
c1ccc(C(c2ccccc2)N2CCN(Cc3nnnn3C3CCCC3)CC2)cc1 | 0 | 0 | 0 | 16.4µM | ? | 0
O=C(O)c1cccc(Nc2ncnc3ccccc23)c1 | 0 | 0 | 0 | 0 | 0 | 0
COc1cc(/C=C(/C(=O)c2cccs2)c2nc3ccccc3[nH]2)ccc1O | 0 | 0 | -106 | 18µM | ? | 0
Cc1c(Cl)cccc1Nc1nn2c(=O)c3ccc(C(=O)N(C)Cc4ccccc4)cc3nc2s1 | 0 | - | - | ? | ? | -
Cc1ccc(C)c(-c2csc(NC(=O)c3c(C)noc3C)n2)c1 | 0 | 0 | 0 | ? | ? | 0
COc1ccc(/C=C/c2c([N+](=O)[O-])c(=O)n(C)c(=O)n2C)c(OC)c1 | 0 | 0 | 0 | 0 | 0 | 0
